From PubChem
Shown are actives, neighbours in structure and some others; about 28% of the full set was active somewhere.
CYP2C9 act: human CYP2C9 activators, primary screen, biochemical, luminescence; recombinant CYP2C9, luciferin-H conversion; hits give high values; factor 1 = untreated enzyme, 0 = blocked; activation factor at 5 µM; hit rate 1.4% among 96,000; AID 1024, 2008;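 active = activation factor of 2 or more for CYP2C9 at a 5 µM dose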;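 note: 0 = sulfaphenazole-blocked wells and 1 = vehicle-only wells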
CYP2C19 inh: blockers of cytochrome P450 2C19 activity – biochemical, luminescence, ADME assay, primary screen. P33261. CYP2C19 Supersomes, luciferin-H EGE luminescence, 30 min. inhibition, % at 5 µM. hit rate 21% among 96,000;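 active = CYP2C19 inhibition above a set limit at 5 µM in the primary screen, cut at about 50% in these data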;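 note: plate controls were negative control wells for no effect and 2.5 mM tranylcypromine positive control for full effect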
Target sequence (P33261 whole entry, looked up): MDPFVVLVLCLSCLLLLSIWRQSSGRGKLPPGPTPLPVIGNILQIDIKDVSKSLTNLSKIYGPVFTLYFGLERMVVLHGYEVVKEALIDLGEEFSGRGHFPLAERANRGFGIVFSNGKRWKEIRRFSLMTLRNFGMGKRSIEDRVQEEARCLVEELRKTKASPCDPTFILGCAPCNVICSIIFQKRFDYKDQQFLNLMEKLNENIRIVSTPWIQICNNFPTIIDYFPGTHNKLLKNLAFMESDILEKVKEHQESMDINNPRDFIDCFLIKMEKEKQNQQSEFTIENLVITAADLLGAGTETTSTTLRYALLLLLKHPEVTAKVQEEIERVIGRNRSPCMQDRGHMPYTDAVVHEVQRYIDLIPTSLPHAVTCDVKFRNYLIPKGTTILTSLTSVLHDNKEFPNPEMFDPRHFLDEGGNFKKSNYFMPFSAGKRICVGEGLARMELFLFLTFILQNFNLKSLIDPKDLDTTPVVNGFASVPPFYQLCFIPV
CYP2C19 activ: human CYP2C19 activators, primary screen, biochemical, luminescence | 96,000 tested, under 10 active | Cytochrome P450 2C19 (Homo sapiens), P33261 | activation factor at 5 µM | recombinant CYP2C19, luciferin-H EGE luminescence; hits give high values; 0 = fully inhibited enzyme, 1 = untreated enzyme;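 active = activation factor of at least 2 at 5 µM in the primary screen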;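 note: 0 = wells with 2.5 mM tranylcypromine and 1 = vehicle-only wells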
CYP2C9 inh: blockers of cytochrome P450 2C9 activity – biochemical, luminescence, ADME assay, primary screen; P11712; hit rate 20% among 96,000; CYP2C9 Supersomes, luciferin-H conversion; inhibition, % at 5 µM;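 active = blocking of liver enzyme CYP2C9 beyond about 50% at 5 µM, limit read from the data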
Pyk2 oligo antag: antagonists of Pyk2 self-association, primary screen, Q293 cells, FERM NanoBiT luminescence, HTS. hits give low values. Protein-tyrosine kinase 2-beta (Homo sapiens), Q14289. z-score (the deposit names both 25 µM and 10 µM). hit rate 0.83% among 99,000;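 active = Z-score of -3 or lower, scaled per plate to the spread of control and sample wells; inactive = z-score above -3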;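 note: negative z-score means lost luminescence so less FERM oligomerization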
* hit, by the source's call.

How did CC(C)(C)n1nc2c(c1NC(=O)CCCc1ccccc1)CS(=O)C2 (stereo unspecified) do in these assays?
CYP2C9 act: 1; CYP2C19 inh: 36; CYP2C19 activ: 0.6; CYP2C9 inh: -3

Results for CCCc1cc(=O)[nH]c(SC(CC)C(=O)Nc2ccccc2C#N)n1 (stereo unspecified) ?
CYP2C9 act: 0.8; CYP2C19 inh: 1; CYP2C19 activ: 1; CYP2C9 inh: 24; Pyk2 oligo antag: -0.85

Results for Cc1nc(SCC(=O)N(C)Cc2ccco2)c2c(C)c(C)sc2n1 ?
CYP2C9 act: 0.1; CYP2C19 inh: 68*; CYP2C19 activ: 0.3; CYP2C9 inh: 88*; Pyk2 oligo antag: 0.18

Results for COc1ccccc1NC(=O)CN(Cc1ccccc1)S(C)(=O)=O ?
Pyk2 oligo antag: 0.58

What do the screens show for `Nc1ccc(Nc2nc(-c3ccncc3)cs2)cc1`?
CYP2C9 act: 0.4; CYP2C19 inh: 61*; CYP2C19 activ: 0.4; CYP2C9 inh: 62*; Pyk2 oligo antag: -1.1

How did Cc1oc2c(c1C(=O)NCCO)CCCC2 do in these assays?
CYP2C9 act: 1; CYP2C19 inh: -3; CYP2C19 activ: 1; CYP2C9 inh: -2; Pyk2 oligo antag: -0.83

How did Cc1ccc(CNC(=O)C(NS(=O)(=O)c2cccs2)C(C)C)cc1 (stereo unspecified) do in these assays?
CYP2C9 act: 0.5; CYP2C19 inh: 85*; CYP2C19 activ: 0.1; CYP2C9 inh: 52*; Pyk2 oligo antag: 0.2

What do the screens show for `O=C(Nc1cc(C(F)(F)F)ccc1-n1cncn1)c1ccc(-c2ccccc2)cc1`?
CYP2C9 act: 0.1; CYP2C19 inh: 58*; CYP2C19 activ: 0.4; CYP2C9 inh: 94*; Pyk2 oligo antag: -1.1

How did O=C(Nc1ccc2c(c1)oc1ccccc12)c1ccncc1 do in these assays?
CYP2C9 act: 0; CYP2C19 inh: 82*; CYP2C19 activ: 0.2; CYP2C9 inh: 97*; Pyk2 oligo antag: 0.25

What do the screens show for `Cc1cc(C)c(S(=O)(=O)N2CCC(C(=O)NCc3ccco3)CC2)c(C)c1`?
CYP2C9 act: 2.8*; CYP2C19 inh: 21; CYP2C19 activ: 0.8; CYP2C9 inh: -179; Pyk2 oligo antag: -0.03

How did C=CCN(CC(=O)NCc1ccccc1)C(=O)c1csnn1 do in these assays?
CYP2C9 act: 0.9; CYP2C19 inh: 73*; CYP2C19 activ: 0.3; CYP2C9 inh: 10; Pyk2 oligo antag: 0.89

What do the screens show for `Cc1ccc(NC(=O)CCNS(=O)(=O)c2ccc3c(c2)oc(=O)n3C)cc1`?
CYP2C9 act: 1; CYP2C19 inh: 4; CYP2C19 activ: 1; CYP2C9 inh: 4; Pyk2 oligo antag: 0.52

What do the screens show for `Cc1ccc(C(c2nnnn2C(C)(C)C)N(Cc2ccco2)Cc2cccs2)cc1` (stereo unspecified)?
CYP2C9 act: 0.2; CYP2C19 inh: 24; CYP2C19 activ: 0.8; CYP2C9 inh: 76*; Pyk2 oligo antag: -0.88

What do the screens show for `O=C1C=C(Nc2ccc(O)cc2)CC(c2ccco2)C1` (stereo unspecified)?
Pyk2 oligo antag: -0.44

Results for O=C(c1cccs1)n1nc(-c2ccccc2)nc1NCc1ccc(F)cc1 ?
CYP2C9 act: 0.8; CYP2C19 inh: 4; CYP2C19 activ: 1; CYP2C9 inh: 22; Pyk2 oligo antag: -0.59

How did CCN1C(=O)N(CC)C2C1N(C(C)=O)C(=O)N2C(C)=O (stereo unspecified) do in these assays?
Pyk2 oligo antag: 0.28

What do the screens show for `O=C(Cn1ccc2ccccc2c1=O)NCCC(=O)NC1CCN(Cc2ccccc2)CC1`?
CYP2C9 act: 1.3; CYP2C19 inh: -14; CYP2C19 activ: 1.1; CYP2C9 inh: -25; Pyk2 oligo antag: -1.1

How did COc1cnn(-c2ccccc2)c(=O)c1SCc1ccc(Cl)cc1Cl do in these assays?
CYP2C9 act: 0.5; CYP2C19 inh: 67*; CYP2C19 activ: 0.3; CYP2C9 inh: 47; Pyk2 oligo antag: -1.1

How did COc1cccc(C2=NOC(C(=O)Nc3cc(C)nn3-c3ccccc3)C2)c1OC (stereo unspecified) do in these assays?
CYP2C9 act: 1.1; CYP2C19 inh: 16; CYP2C19 activ: 0.8; CYP2C9 inh: -14

Results for Cc1ccc(N(C)C(=O)N2CCN(S(=O)(=O)c3ccc(C)cc3)CC2)cc1 ?
CYP2C9 act: 0.4; CYP2C19 inh: 95*; CYP2C19 activ: 0.1; CYP2C9 inh: 56*

How did O=C(CCCc1nc(-c2ccc(Cl)cc2)no1)Nc1cccnc1 do in these assays?
CYP2C9 act: 0.3; CYP2C19 inh: 52*; CYP2C19 activ: 0.5; CYP2C9 inh: 75*; Pyk2 oligo antag: 0.89

Results for Cc1ccc([N+](=O)[O-])cc1NC(=O)c1ccc(C(C)(C)C)cc1 ?
CYP2C9 act: 1.5; CYP2C19 inh: 17; CYP2C19 activ: 0.8; CYP2C9 inh: -46; Pyk2 oligo antag: -1.1

Results for CCOC(=O)Cn1nc(-c2ccc(C)cc2)ccc1=O ?
CYP2C9 act: 0.5; CYP2C19 inh: 49; CYP2C19 activ: 0.5; CYP2C9 inh: 52*; Pyk2 oligo antag: 0.2

What do the screens show for `Cc1cccc(C(=O)N2CCC(n3nnc4cc(F)ccc43)CC2)c1`?
CYP2C9 act: 0.2; CYP2C19 inh: 84*; CYP2C19 activ: 0.2; CYP2C9 inh: 82*; Pyk2 oligo antag: 1.2

What do the screens show for `COc1cc(C(=O)Nc2nc3ccc(S(=O)(=O)N4CCOCC4)cc3s2)cc(OC)c1OC`?
CYP2C9 act: 0.2; CYP2C19 inh: 54*; CYP2C19 activ: 0.5; CYP2C9 inh: 79*; Pyk2 oligo antag: -2.2

Results for O=C(O)CCC(=O)N1CCc2cc(S(=O)(=O)N3CC=C(c4ccccc4)CC3)ccc21 ?
CYP2C9 act: 0.9; CYP2C19 inh: -2; CYP2C19 activ: 1; CYP2C9 inh: 12

How did Cc1cccc(OCC(=O)O/N=C(\N)Cc2ccc(Cl)cc2)c1 do in these assays?
CYP2C9 act: 1.1; CYP2C19 inh: 1; CYP2C19 activ: 1; CYP2C9 inh: -7; Pyk2 oligo antag: 0.23

What do the screens show for `CCOc1ncccc1C(=O)OCC(=O)c1cccs1`?
CYP2C9 act: 0.6; CYP2C19 inh: 24; CYP2C19 activ: 0.8; CYP2C9 inh: 43; Pyk2 oligo antag: 0.87

Results for CCCCCOc1ccc(C(=O)NCC(=O)NCC(=O)OCC)cc1 ?
CYP2C9 act: 1.3; CYP2C19 inh: -20; CYP2C19 activ: 1.2; CYP2C9 inh: -26; Pyk2 oligo antag: -0.77

Results for CC(C)(C)C(=O)[C@@H]1[C@@H]2C(=O)N(Cc3ccccc3)C(=O)[C@@H]2[C@H]2c3ccccc3C=CN12 ?
CYP2C9 act: 0.2; CYP2C19 inh: 74*; CYP2C19 activ: 0.3; CYP2C9 inh: 75*

What do the screens show for `O=C(CNS(=O)(=O)c1cccc2nsnc12)NCc1ccc(Cl)cc1`?
CYP2C9 act: 0.5; CYP2C19 inh: 50*; CYP2C19 activ: 0.5; CYP2C9 inh: 52*; Pyk2 oligo antag: -0.6

What do the screens show for `O=C(/C=C/c1ccc2c(c1)OCO2)NCCSCc1cccc(Cl)c1`?
CYP2C9 act: 0.6; CYP2C19 inh: 25; CYP2C19 activ: 0.7; CYP2C9 inh: 43

How did COc1cccc(CN(CC(=O)NC2CCCC2)C(=O)CCC(=O)Nc2cc(C)on2)c1 do in these assays?
CYP2C9 act: 0.2; CYP2C19 inh: 51*; CYP2C19 activ: 0.5; CYP2C9 inh: 78*; Pyk2 oligo antag: 0.96

Results for Cc1ccc(CNC(=O)C2CCN(S(=O)(=O)c3c(C)noc3C)CC2)cc1 ?
CYP2C9 act: 1.1; CYP2C19 inh: -8; CYP2C19 activ: 1.1; CYP2C9 inh: -14; Pyk2 oligo antag: 0.22
